Most compounds without a hit are left out; they make up all but 21% or so of the library.
CYP2C19 inhib: blockers of cytochrome P450 2C19 activity – biochemical, luminescence, ADME assay, primary screen. AID 778, 2007. inhibition, % at 5 µM. 96,000 compounds, 21% hits. CYP2C19 Supersomes, luciferin-H EGE luminescence, 30 min. P33261;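 active = CYP2C19 inhibition above a set limit at 5 µM in the primary screen, cut at about 50% in these data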;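 note: plate controls were negative control wells for no effect and 2.5 mM tranylcypromine positive control for full effect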
CYP2C9 inhib: blockers of cytochrome P450 2C9 activity – biochemical, luminescence, ADME assay, primary screen. AID 777, 2007. 96,000 compounds, 20% hits. CYP2C9 Supersomes, luciferin-H conversion. P11712. inhibition, % at 5 µM;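 active = blocking of liver enzyme CYP2C9 beyond about 50% at 5 µM, limit read from the data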
Target sequence (P11712 whole entry, looked up): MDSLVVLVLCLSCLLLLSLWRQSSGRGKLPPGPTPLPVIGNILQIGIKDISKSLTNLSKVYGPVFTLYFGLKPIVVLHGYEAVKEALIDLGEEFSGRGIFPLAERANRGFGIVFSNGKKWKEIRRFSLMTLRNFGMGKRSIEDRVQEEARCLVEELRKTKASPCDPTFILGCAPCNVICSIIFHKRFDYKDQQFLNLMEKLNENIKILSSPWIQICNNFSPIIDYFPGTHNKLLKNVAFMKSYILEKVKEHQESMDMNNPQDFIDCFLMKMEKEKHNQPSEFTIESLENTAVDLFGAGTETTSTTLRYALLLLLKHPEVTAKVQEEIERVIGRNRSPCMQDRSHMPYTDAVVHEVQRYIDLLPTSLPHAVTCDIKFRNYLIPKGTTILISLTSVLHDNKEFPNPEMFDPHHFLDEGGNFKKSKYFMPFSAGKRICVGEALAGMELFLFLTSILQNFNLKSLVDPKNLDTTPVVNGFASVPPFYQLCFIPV
MRP-1 activ: H69AR viability gain despite doxorubicin, primary screen, MRP-1 activator project, H69AR cells, CellTiter-Glo; 140,000 compounds, 0.61% hits; viability increase, % at 10 µM; AID 799, 2007; viability rescue;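 active = viability gain under doxorubicin at or above a set limit, the compound median plus 3 SD, cut at about 4.7% in these data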;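 note: MRP-1 overexpressing cells given doxorubicin 25 µM after compound pretreatment; 18-22 h compound pretreatment then 72 h with doxorubicin before readout; 0% = doxorubicin-only wells and 100% = vehicle-treated cells without doxorubicin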
MRP reversal: reversal of MRP1-mediated doxorubicin resistance, primary screen, H69AR cells, doxorubicin co-treatment | H69AR cells + 2 uM doxorubicin, CellTiter-Glo, 72 h | differential viability (reversal), % at 10 µM | 85,000 compounds, 0.04% hits | AID 602, 2007;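 active = viability drop by adding the cancer drug above about 55%, with treated viability meeting a 40% cutoff, limit read from the data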;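 note: viability without doxorubicin minus viability with 2 µM doxorubicin for each compound; larger differential means the compound sensitizes cells more to doxorubicin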
CYP2C19 activ: human CYP2C19 activators, primary screen, biochemical, luminescence; activation factor at 5 µM; 96,000 tested, under 10 active; Cytochrome P450 2C19 (Homo sapiens), P33261; AID 1025, 2008; recombinant CYP2C19, luciferin-H EGE luminescence; active compounds read high; 0 = fully inhibited enzyme, 1 = untreated enzyme;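 active = activation factor of at least 2 at 5 µM in the primary screen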;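 note: 0 = wells with 2.5 mM tranylcypromine and 1 = vehicle-only wells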
CYP2C9 activ: human CYP2C9 activators, primary screen, biochemical, luminescence. Cytochrome P450 2C9 (Homo sapiens), P11712. recombinant CYP2C9, luciferin-H conversion; active compounds read high; factor 1 = untreated enzyme, 0 = blocked. activation factor at 5 µM. 96,000 compounds, 1.4% hits. AID 1024, 2008;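 active = activation factor of 2 or more for CYP2C9 at a 5 µM dose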;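 note: 0 = sulfaphenazole-blocked wells and 1 = vehicle-only wells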
* = called active by the depositor; . = not tested or not shown.

SMILES	CYP2C19 inhib	CYP2C9 inhib	MRP-1 activ	MRP reversal	CYP2C19 activ	CYP2C9 activ
O=C(NCC(c1cccnc1)N1CCN(c2ccccc2F)CC1)Oc1ccccc1 (configuration not stated)	78*	85*	0	12	0.2	0.1
CCCCn1c(O)c(C=NCCCn2ccnc2)c(=O)[nH]c1=O	22	46	-1	12	0.8	0.5
N=c1n(CCO)c2ccccc2n1Cc1ccccc1	5	9	-4	3	1	0.9
CC(Cc1ccccc1Sc1ccccc1O)N(C)C (configuration not stated)	61*	21	-1	.	0.4	0.8
Cc1cccc(C)c1NC(=O)c1cccn(Cc2ccc3c(c2)OC(F)(F)O3)c1=O	68*	34	-4	.	0.3	0.7
COCCCNC(=O)c1c(NC(=O)c2ccccc2Cl)n(Cc2ccccc2)c2nc3ccccc3nc12	24	48	-1	-1	0.8	0.5
CC(=O)Nc1ccc(OC(=O)c2ccccc2N)cc1	-5	-19	0	8	1	1.2
Cc1ccc2c(c1)CC1(CN2C)C(=O)NC(=O)N(CCc2ccccc2)C1=O (configuration not stated)	12	48	-2	-5	0.9	0.5
COc1ccc(CN2CCN(c3ccccc3)CC2)c(C)c1C	83*	-3	-2	.	0.2	1
COc1cccc(-c2cc(C(F)(F)F)n3nc(C(=O)N4CCC5(CC4)OCCO5)cc3n2)c1	77*	69*	-1	-7	0.2	0.3
CCOC(=O)C1CCN(C=C2C(=O)N(C)C(=S)N(C)C2=O)CC1	.	.	-2	.	.	.
CC1(C)CSC(Nc2ccc(F)c(Cl)c2)=N1	42	20	1	-1	0.6	0.8
FC(F)(F)c1ccc2c(c1)NP(=S)(N1CCOCC1)c1nccn1-2 (configuration not stated)	61*	48	-1	-4	0.4	0.5
Cc1cc(O)c(CN2CCN(c3ccccc3)CC2)cc1C	38	20	-3	-2	0.6	0.8
NCC1(c2ccc3c(c2)OCCO3)CCCC1	-5	8	-1	1	1.1	0.9
Cc1cccc(-n2c(O)c(C=NCc3cccnc3)c(=O)[nH]c2=O)c1C	3	0	-1	16	1	1
CC(C)Oc1cccc(NC(=O)c2cccn(Cc3ccc4c(c3)OC(F)(F)O4)c2=O)c1	25	84*	3	.	0.8	0.2
CCN(CCNc1ccc([N+](=O)[O-])c2cccnc12)S(=O)(=O)c1ccc(Cl)cc1	61*	51*	-4	.	0.4	0.5
CC(C)Oc1ccc(C2C(C#N)=C(N)Oc3c2c(=O)oc2ccccc32)cc1 (configuration not stated)	-4	90*	-1	9	1	0.1
NC12CN3CN(CN(C3)C1)C2 (tested in a mixture with another compound)	5	-97	1	-8	1	2*
CC1=CC(C)C(COC(N)=O)(COC(N)=O)C(C)C1 (configuration not stated)	44	7	0	-8	0.6	0.9
Cc1nn(-c2ccccc2)c2c1C(c1ccc3c(c1)OCO3)SCC(=O)N2 (configuration not stated)	90*	90*	0	2	0.1	0.1
CCOC(=O)c1cn2nc(OP(=S)(OCC)OCC)cc2nc1C	98*	82*	-2	32	0	0.2
CCC(C)n1c(O)c(/C=N/NC(=O)c2ccncc2)c(=O)[nH]c1=S (configuration not stated)	.	.	1	.	.	.
O=[N+]([O-])c1ccccc1CNCCc1ccc(F)cc1	86*	-3	-1	.	0.1	1
COc1cccc(CN2CCCCC2c2cccnc2)c1 (configuration not stated)	38	18	4	3	0.6	0.8
CSc1ccc(C(=O)C(C)(C)N2CCOCC2)cc1	92*	23	0	9	0.1	0.8
CN(C)C1(c2nnnn2-c2ccc(Cl)cc2)CCCCC1	93*	43	0	1	0.1	0.6

Bioassay records from PubChem BioAssay.
